Rows were chosen to be rich in hits. Some 3.9% of all compounds tested hit in one or more screens of this group.
PHOSPHO1 block = PubChem AID 1565; Phosphoethanolamine/phosphocholine phosphatase (Homo sapiens), Q8TCT1; recombinant PHOSPHO1, absorbance phosphatase assay; inhibition, % at 13.3 µM; actives 1.1% (n = 290,000); in the data active = inhibition above about 60%
WT yeast gro inh = growth inhibition of WT strain, primary screen, mitochondrial fusion inhibitor project, WT and mutant strains, chemical genetic; mitochondrial fusion phenotypic screen; inhibition, % at 10 µM; actives 2.1% (n = 190,000); AID 1362, 2008; in the data active = inhibition above about 58%; tested in S. cerevisiae
TPT1 inh = Candida albicans TPT1 enzyme inhibitors, primary screen, biochemical, fluorescence polarization; recombinant caTPT1, FP RNA substrate dephosphorylation; inhibition, % at 5 µM; actives 0.81% (n = 300,000); AID 1962, 2009;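 active = inhibition above the mean of all tested compounds plus 3 SD, set per screening campaign, cut at about 24% in these data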
SKKanGAS inh = S. pyogenes SKKanGAS growth inhibitors in kanamycin, primary screen, streptokinase expression inhibitor project, SKKanGAS strain, BacTiter-Glo luminescence; 6 h; inhibition, % at 7.5 µM; actives 1.3% (n = 300,000);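 active = mean replicate score, as percent of positive control median, at least 50; inconclusive = mean below 50 but one replicate at or above 50; inactive = mean and every replicate below 50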;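 also: strain carries kanamycin resistance gene driven by streptokinase promoter and grows in 40 µg/ml kanamycin; loss of luminescence reflects streptokinase promoter inhibition or plain growth inhibition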
Platelet DG rel = inhibitors of platelet dense granule secretion, primary screen, cell-based, MLPCN, human platelets; human platelet-rich plasma, SFLLRN dense granule ATP release, luminescence; inhibition, %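 (compounds screened at 7.5 µM in platelet-rich plasma)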; actives 0.22% (n = 300,000);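 active = mean replicate score, as percent of positive control, at or above 50; inconclusive = mean below 50 but at least one replicate at or above 50; inactive = mean and every replicate below 50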
Rtt109 HAT inh = inhibitors of C. albicans Rtt109/Vps75 HAT, primary screen, biochemical, ThioGlo CoA-SH fluorescence, plate reader | Histone acetyltransferase RTT109 (Candida albicans (strain SC5314 / ATCC MYA-2876)), … | purified Rtt109/Vps75, 4 h | inhibition, % at 34.9 µM | actives 0.16% (n = 330,000);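 active = inhibition of at least 50% in every replicate; inconclusive = best replicate reaches 50% inhibition but some replicates fall short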
Target sequence (Q5AAJ8 whole entry, looked up): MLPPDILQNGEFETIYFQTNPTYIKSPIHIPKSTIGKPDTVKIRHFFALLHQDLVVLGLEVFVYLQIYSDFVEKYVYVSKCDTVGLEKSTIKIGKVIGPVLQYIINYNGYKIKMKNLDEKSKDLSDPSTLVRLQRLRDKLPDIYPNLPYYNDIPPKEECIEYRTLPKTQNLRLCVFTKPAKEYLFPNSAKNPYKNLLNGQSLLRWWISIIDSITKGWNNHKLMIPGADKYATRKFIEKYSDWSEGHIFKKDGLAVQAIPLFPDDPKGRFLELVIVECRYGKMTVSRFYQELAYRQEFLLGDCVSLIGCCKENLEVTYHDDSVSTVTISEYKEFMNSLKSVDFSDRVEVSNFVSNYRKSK
TPT1 inh confirm = Candida albicans TPT1 inhibitors, confirmation, biochemical, fluorescence polarization, triplicate | shares compounds with TPT1 inh | AID 2149, 2009 | inhibition, % at 5 µM | actives 74% (n = 2,400) | recombinant caTPT1, RNase T1 coupled;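 active = inhibition above the primary screen limit, the mean inhibition of all tested compounds plus 3 SD, cut at about 25% in these data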
RNase T1 inh = RNase T1 inhibitors, counter-screen for TPT1 inhibitor project, biochemical, fluorescence polarization | shares compounds with TPT1 inh | RNase T1 cleavage, 1536-well | inhibition, % at 5 µM | actives 83% (n = 2,400) | AID 2153, 2009;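 active = inhibition above the solvent-only control well mean plus 3 SD, limit set per screening run, cut at about 23% in these data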;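 also: inhibitors block cleavage so intact labeled substrate keeps polarization high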
Target sequence (P00651 whole entry, looked up): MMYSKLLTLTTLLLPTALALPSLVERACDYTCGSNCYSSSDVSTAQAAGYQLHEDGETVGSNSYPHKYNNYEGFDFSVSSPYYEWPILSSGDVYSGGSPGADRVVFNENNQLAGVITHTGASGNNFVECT
A number is an active result; – = inactive; ? = inconclusive; · = no result shown.

SMILES	PHOSPHO1 block	WT yeast gro inh	TPT1 inh	SKKanGAS inh	Platelet DG rel	Rtt109 HAT inh	TPT1 inh confirm	RNase T1 inh
Cc1ccc(S(=O)(=O)NP(=O)(Oc2ccccc2)Oc2ccccc2)cc1	–	–	24	–	–	·	–	–
O=C1NC(=O)N(Cc2ccco2)C(=O)/C1=C\c1cccn1CCOc1ccc(Cl)cc1	–	–	62	–	–	–	–	–
O=c1[nH]c(=O)n(Cc2ccco2)c(O)c1/C=N/N1CCCCC1	–	–	24	–	–	–	29	40
Cn1c(O)c(C(c2ccccn2)c2c(O)n(C)c(=S)n(C)c2=O)c(=O)n(C)c1=S	–	–	–	–	–	–	·	·
Cc1cccc(N=Cc2c(O)n(C)c(=O)n(C)c2=O)c1	–	·	–	–	–	–	·	·
Cc1cccc(OCCn2cccc2/C=C2/C(=O)NC(=O)N(Cc3ccco3)C2=O)c1	–	·	29	–	–	·	–	24
O=c1[nH]c(=S)n(-c2ccccc2)c(O)c1/C=N/N1CCCCC1c1cccnc1 (stereo unspecified)	–	·	30	–	–	–	–	31
O=c1[nH]c(=O)n(-c2ccccc2)c(O)c1/C=C/C=Nc1ccccc1	–	–	157	–	–	–	166	160
Cn1c(O)c(/C=N/c2ncccn2)c(=O)n(C)c1=O	–	–	–	–	–	–	·	·
C=CCn1c(O)c(/C=C2/C=CC=N2)c(=O)[nH]c1=O	–	–	–	–	–	·	·	·
Cc1cc(C(=O)O)c(C)n1C1CC1	–	·	–	–	–	–	·	·
CCN(CC)c1ccc(/C=C/[N+](=O)[O-])cc1	–	–	127	–	–	–	118	117
CCN(CC)c1ccc(/C=C2\C(=O)NC(=S)N(c3ccc(OC)cc3OC)C2=O)o1	·	·	141	–	–	–	150	142
Clc1ccccc1C1=NCc2nncn2-c2sc(Br)cc21	·	·	–	–	–	·	·	·
CN1C(=O)C(=Cc2ccc(SC3CCCCC3)o2)C(=O)N(C)C1=O	–	–	–	–	–	–	·	·
CN1C(=O)C(=Cc2ccc(N3CCCCC3)o2)C(=O)N(C)C1=S	–	–	85	–	–	–	105	111
O=c1[nH]c(=O)n(C2CCCCC2)c(O)c1/C=C/C=Nc1ccccc1	–	·	89	–	–	–	81	76
Cc1ccc(S(=O)(=O)N2CCN(C(=O)COC(=O)Cc3ccccc3)CC2)c(C)c1	·	·	–	–	–	–	·	·
C=CCn1c(=O)c(C=Nc2c(OC)cccc2[N+](=O)[O-])c(O)n(CCCC)c1=O	–	–	51	–	–	–	30	39
CCOC(=O)C1(c2ccccc2)CCN(CCc2ccc(NC(=O)CCC(=O)O)cc2)CC1	·	·	·	·	·	–	·	·
COc1ccccc1/C=C1\C(=O)NC(=S)N(c2ccccc2)C1=O	–	·	–	–	–	–	·	·
O=C1OC(c2ccc([N+](=O)[O-])cc2)=N/C1=C/N1CC2CC(C1)c1cccc(=O)n1C2 (stereo unspecified)	–	·	34	–	–	–	42	54
COC(=O)C1=C(c2ccccc2)C[C@@H]2CC[C@H]1N2C(=O)N1CCCC1	·	·	–	–	–	–	·	·
CC(=O)Nc1ccc2c(c1)CC1(C(=O)N(C)C(=O)N(C)C1=O)C1CCCN21 (stereo unspecified)	–	–	–	–	–	–	·	·
O=C(CCNC(=O)N1C[C@H]2C[C@@H](C1)c1cccc(=O)n1C2)Nc1cccc(Cl)c1	–	·	–	–	–	–	·	·
SMILES	PHOSPHO1 block	WT yeast gro inh	TPT1 inh	SKKanGAS inh	Platelet DG rel	Rtt109 HAT inh	TPT1 inh confirm	RNase T1 inh
O=c1[nH]c(=O)n(Cc2ccco2)c(O)c1C=NC1CC1	–	–	–	–	?	–	·	·
C=CCn1c(O)c(C(CC)=NC(C)c2ccccc2)c(=O)[nH]c1=O (stereo unspecified)	–	–	–	–	–	–	·	·
CCN(CC)c1ccc(C=C2C(=O)N(C)C(=S)N(C)C2=O)o1	–	–	93	–	–	–	102	112
NS(=O)(=O)c1ccc(N=Cc2c(O)n(-c3ccccc3)c(=O)[nH]c2=O)cc1	–	–	–	–	–	–	·	·
Cc1ccc(/C=C2\C(=O)NC(=S)N(c3ccc(F)cc3)C2=O)o1	–	·	·	–	–	?	·	·
O=C(Cn1ncc2c3ccccc3n(Cc3cccc(Cl)c3)c2c1=O)N1CCC2(CC1)OCCO2	–	–	114	–	–	–	64	69
C=CCn1c(=O)c(C=Nc2cccc([N+](=O)[O-])c2)c(O)n(CCCC)c1=O	–	–	113	–	–	–	36	47
C=CCn1c(O)c(C(C)=NCCN2CCN(C(=S)NC)CC2)c(=O)[nH]c1=O	–	·	–	–	–	–	·	·
Cc1ccc(N/N=C/c2c(O)n(-c3ccccc3)c(=O)[nH]c2=O)cc1	–	–	–	–	–	–	·	·
COc1cc(/C=C/C(=O)c2c(O)n(CCc3ccccc3)c(=O)[nH]c2=O)ccc1O	–	–	63	–	–	–	69	89
c1ccc(C2NCCc3[nH]cnc32)cc1 (stereo unspecified)	–	·	–	–	–	–	·	·
COc1ccc(N2C(=O)NC(=O)/C(=C\c3cn(CC(=O)N4CCOCC4)c4ccccc34)C2=O)c(OC)c1	–	·	–	–	–	–	·	·
CC(=O)c1c(O)n(C)c(=S)n(-c2ccccc2)c1=O	–	–	45	–	–	–	30	40
Cc1ccc(-n2c(O)c(/C=C/C=Nc3ccccc3)c(=O)[nH]c2=O)cc1	–	–	134	–	–	–	51	48
CCCCCCn1c(O)c(C=Nc2c(C)n(C)n(-c3ccccc3)c2=O)c(=O)[nH]c1=O	–	–	–	–	–	–	·	·
C=CCn1c(O)c(/C=N/NC(=O)CCCC)c(=O)[nH]c1=S	–	–	–	–	–	–	·	·
COc1ccc(-n2c(O)c(/C=C/C=Nc3ccccc3)c(=O)[nH]c2=O)cc1	–	–	178	–	–	–	196	177
CCCC[N+]1(C)[C@@H]2CC(OC(=O)[C@H](CO)c3ccccc3)C[C@H]1[C@@H]1O[C@@H]12 (stereo partly specified)	–	–	–	–	–	–	·	·
Cc1ccc(N2C(=O)/C(=C/c3ccc(CN(CCC#N)S(C)(=O)=O)o3)C(=O)NC2=S)cc1	–	–	36	–	–	–	26	37
CCOC(=O)C1C(OC(=O)c2ccccc2)CC2CCC1N2C (stereo unspecified)	·	·	·	·	·	–	·	·
O=c1[nH]c(=O)n(-c2cccc(F)c2)c(O)c1/C=C1\C=Nc2ccccc21	–	·	37	–	–	–	–	–
